In ChEMBL document CHEMBL1961873, “Compounds: GSK PKIS; Assays: Nanosyn kinase panel” (2012):

Assays:
[1] = biological target: High affinity nerve growth factor receptor (Homo sapiens) (UniProt P04629); conditions: at 1 µM;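 further: each value is the mean percent inhibition of TRKA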
[2] = biological target: BDNF/NT-3 growth factors receptor (Homo sapiens) (UniProt Q16620); conditions: at 0.1 µM
[3] = biological target: BDNF/NT-3 growth factors receptor (Homo sapiens) (UniProt Q16620); conditions: at 1 µM
[4] = biological target: NT-3 growth factor receptor (Homo sapiens) (UniProt Q16288); conditions: at 0.1 µM
[5] = biological target: NT-3 growth factor receptor (Homo sapiens) (UniProt Q16288); conditions: at 1 µM
[6] = biological target: T1, Tyrosine-protein kinase TXK (Homo sapiens) (UniProt P42681); conditions: at 0.1 µM
T1 sequence (whole entry): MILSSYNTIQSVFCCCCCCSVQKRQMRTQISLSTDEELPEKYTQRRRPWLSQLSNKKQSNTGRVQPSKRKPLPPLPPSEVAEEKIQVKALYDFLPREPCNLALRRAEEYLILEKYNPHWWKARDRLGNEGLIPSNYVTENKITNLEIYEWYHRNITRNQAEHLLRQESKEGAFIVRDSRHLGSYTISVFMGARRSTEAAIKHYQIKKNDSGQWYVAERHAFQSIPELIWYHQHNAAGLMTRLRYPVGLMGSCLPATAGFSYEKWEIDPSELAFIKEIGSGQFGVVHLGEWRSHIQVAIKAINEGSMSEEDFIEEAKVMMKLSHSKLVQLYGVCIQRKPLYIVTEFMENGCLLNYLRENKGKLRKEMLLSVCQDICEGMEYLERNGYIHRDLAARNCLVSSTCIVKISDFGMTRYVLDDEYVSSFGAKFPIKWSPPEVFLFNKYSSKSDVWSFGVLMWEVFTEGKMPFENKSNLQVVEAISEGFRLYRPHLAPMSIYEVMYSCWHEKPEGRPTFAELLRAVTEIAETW

[7] = biological target: T1, Tyrosine-protein kinase TXK (Homo sapiens); conditions: at 1 µM
[8] = biological target: Non-receptor tyrosine-protein kinase TYK2 (Homo sapiens) (UniProt P29597); conditions: at 0.1 µM;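 further: each value is a mean of the inhibition readings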
[9] = biological target: T2, Dual specificity protein kinase TTK (Homo sapiens) (UniProt P33981); conditions: at 1 µM;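 further: reported figures are mean TTK inhibition at 1 µM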
T2 sequence (whole entry): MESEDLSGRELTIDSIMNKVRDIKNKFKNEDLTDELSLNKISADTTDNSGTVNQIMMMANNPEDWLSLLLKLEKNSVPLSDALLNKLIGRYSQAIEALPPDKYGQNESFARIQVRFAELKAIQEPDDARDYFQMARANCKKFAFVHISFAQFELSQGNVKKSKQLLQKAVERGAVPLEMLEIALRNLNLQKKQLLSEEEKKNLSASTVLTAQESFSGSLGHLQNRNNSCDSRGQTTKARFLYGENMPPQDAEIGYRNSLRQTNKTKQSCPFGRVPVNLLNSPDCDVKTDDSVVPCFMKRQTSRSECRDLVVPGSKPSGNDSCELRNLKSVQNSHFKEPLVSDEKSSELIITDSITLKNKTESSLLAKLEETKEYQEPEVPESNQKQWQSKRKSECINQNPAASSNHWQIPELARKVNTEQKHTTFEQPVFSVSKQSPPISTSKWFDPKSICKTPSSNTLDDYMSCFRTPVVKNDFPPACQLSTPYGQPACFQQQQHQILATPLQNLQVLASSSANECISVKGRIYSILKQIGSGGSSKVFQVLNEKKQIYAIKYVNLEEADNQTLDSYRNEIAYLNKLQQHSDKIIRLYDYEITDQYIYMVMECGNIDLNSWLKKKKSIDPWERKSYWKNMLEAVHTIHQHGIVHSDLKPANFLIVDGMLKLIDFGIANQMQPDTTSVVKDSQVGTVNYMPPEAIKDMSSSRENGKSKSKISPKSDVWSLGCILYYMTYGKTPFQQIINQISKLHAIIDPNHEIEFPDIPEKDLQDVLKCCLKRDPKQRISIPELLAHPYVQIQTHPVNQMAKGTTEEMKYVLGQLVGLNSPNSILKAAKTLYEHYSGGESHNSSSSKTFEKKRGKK

[10] = biological target: T3, Aurora kinase A (Homo sapiens) (UniProt O14965); conditions: at 0.1 µM
T3 sequence (whole entry): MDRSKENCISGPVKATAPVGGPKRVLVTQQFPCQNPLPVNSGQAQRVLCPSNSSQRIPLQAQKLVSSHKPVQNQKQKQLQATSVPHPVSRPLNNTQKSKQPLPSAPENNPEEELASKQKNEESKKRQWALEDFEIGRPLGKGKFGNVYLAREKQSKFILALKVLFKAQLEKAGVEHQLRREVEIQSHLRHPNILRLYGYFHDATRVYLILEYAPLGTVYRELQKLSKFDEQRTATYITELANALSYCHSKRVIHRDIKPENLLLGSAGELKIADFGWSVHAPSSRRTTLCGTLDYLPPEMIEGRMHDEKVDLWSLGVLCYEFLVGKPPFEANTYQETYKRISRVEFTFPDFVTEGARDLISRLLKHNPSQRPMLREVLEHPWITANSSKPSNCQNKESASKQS

[11] = biological target: T3, Aurora kinase A (Homo sapiens); conditions: at 1 µM
[12] = biological target: Aurora kinase B (Homo sapiens) (UniProt Q96GD4); conditions: at 0.1 µM
[13] = biological target: Aurora kinase B (Homo sapiens) (UniProt Q96GD4); conditions: at 1 µM
[14] = biological target: T4, Aurora kinase C (Homo sapiens) (UniProt Q9UQB9); conditions: at 0.1 µM
T4 sequence (whole entry): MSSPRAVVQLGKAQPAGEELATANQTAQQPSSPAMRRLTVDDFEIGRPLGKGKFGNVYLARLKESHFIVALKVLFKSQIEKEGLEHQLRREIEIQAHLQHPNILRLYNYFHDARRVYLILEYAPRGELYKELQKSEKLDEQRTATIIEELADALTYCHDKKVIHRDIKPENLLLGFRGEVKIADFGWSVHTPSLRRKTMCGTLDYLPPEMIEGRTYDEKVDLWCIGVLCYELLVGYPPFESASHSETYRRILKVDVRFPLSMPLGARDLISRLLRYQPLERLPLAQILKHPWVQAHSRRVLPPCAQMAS

[15] = biological target: T4, Aurora kinase C (Homo sapiens); conditions: at 1 µM
[16] = biological target: Serine/threonine-protein kinase 10 (Homo sapiens) (UniProt O94804); conditions: at 0.1 µM
[17] = biological target: Serine/threonine-protein kinase 10 (Homo sapiens) (UniProt O94804); conditions: at 1 µM
[18] = biological target: T5, Mitogen-activated protein kinase kinase kinase kinase 2 (Homo sapiens) (UniProt Q12851); conditions: at 0.1 µM
T5 sequence (whole entry): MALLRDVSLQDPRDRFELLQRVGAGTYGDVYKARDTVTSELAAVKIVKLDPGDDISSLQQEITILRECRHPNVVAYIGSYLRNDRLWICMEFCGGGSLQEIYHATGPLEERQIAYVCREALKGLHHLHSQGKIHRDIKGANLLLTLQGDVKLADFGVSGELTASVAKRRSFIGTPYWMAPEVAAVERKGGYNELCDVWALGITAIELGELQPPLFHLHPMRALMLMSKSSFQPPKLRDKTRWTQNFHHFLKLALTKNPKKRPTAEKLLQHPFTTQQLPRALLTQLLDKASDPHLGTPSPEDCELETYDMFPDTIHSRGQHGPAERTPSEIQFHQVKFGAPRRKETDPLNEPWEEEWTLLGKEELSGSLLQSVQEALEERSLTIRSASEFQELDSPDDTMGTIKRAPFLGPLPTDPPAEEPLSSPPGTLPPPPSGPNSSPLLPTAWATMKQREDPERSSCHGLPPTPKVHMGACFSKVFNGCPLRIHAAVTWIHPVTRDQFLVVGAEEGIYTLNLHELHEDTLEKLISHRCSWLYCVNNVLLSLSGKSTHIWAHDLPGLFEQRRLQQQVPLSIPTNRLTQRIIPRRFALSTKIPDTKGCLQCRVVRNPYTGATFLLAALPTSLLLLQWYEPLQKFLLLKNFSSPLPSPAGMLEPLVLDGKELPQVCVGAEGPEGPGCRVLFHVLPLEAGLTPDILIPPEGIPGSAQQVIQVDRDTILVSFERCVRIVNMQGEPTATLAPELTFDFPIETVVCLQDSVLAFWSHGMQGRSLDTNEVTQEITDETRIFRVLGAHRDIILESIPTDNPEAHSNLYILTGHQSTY

[19] = biological target: T5, Mitogen-activated protein kinase kinase kinase kinase 2 (Homo sapiens); conditions: at 1 µM
[20] = biological target: Mitogen-activated protein kinase kinase kinase kinase 4 (Homo sapiens) (UniProt O95819); conditions: at 0.1 µM

BDNF/NT-3 growth factors receptor (Homo sapiens), sequence (Q16620 32-822 limits assumed): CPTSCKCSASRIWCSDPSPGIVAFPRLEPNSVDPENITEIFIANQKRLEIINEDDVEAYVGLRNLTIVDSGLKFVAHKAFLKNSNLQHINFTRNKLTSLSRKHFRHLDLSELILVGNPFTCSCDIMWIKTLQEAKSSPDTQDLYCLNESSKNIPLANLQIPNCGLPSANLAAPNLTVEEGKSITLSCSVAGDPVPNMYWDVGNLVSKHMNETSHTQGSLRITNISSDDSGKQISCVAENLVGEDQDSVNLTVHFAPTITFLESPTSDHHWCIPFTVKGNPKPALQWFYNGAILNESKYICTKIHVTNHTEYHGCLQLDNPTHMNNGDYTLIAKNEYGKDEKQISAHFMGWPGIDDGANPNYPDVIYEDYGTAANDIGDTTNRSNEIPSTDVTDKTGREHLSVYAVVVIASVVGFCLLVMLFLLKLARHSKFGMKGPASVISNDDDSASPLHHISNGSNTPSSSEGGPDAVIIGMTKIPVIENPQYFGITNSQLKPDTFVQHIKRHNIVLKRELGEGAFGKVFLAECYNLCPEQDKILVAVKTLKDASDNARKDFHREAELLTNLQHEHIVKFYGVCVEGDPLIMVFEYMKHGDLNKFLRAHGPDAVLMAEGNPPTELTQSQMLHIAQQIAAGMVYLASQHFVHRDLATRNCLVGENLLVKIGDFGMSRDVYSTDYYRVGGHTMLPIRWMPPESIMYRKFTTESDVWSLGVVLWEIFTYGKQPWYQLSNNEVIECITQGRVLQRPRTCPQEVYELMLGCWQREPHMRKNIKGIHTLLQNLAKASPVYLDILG
Aurora kinase B (Homo sapiens), sequence (Q96GD4 whole entry): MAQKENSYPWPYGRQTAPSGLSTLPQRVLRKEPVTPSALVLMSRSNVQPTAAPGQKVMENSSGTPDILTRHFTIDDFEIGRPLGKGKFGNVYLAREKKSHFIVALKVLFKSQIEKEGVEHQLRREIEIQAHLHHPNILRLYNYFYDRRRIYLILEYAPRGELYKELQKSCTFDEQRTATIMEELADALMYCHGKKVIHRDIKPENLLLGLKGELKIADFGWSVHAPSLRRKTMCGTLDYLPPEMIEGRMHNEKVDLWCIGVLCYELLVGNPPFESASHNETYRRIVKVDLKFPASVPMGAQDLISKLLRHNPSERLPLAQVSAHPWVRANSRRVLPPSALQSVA
Non-receptor tyrosine-protein kinase TYK2 (Homo sapiens), sequence (P29597 whole entry): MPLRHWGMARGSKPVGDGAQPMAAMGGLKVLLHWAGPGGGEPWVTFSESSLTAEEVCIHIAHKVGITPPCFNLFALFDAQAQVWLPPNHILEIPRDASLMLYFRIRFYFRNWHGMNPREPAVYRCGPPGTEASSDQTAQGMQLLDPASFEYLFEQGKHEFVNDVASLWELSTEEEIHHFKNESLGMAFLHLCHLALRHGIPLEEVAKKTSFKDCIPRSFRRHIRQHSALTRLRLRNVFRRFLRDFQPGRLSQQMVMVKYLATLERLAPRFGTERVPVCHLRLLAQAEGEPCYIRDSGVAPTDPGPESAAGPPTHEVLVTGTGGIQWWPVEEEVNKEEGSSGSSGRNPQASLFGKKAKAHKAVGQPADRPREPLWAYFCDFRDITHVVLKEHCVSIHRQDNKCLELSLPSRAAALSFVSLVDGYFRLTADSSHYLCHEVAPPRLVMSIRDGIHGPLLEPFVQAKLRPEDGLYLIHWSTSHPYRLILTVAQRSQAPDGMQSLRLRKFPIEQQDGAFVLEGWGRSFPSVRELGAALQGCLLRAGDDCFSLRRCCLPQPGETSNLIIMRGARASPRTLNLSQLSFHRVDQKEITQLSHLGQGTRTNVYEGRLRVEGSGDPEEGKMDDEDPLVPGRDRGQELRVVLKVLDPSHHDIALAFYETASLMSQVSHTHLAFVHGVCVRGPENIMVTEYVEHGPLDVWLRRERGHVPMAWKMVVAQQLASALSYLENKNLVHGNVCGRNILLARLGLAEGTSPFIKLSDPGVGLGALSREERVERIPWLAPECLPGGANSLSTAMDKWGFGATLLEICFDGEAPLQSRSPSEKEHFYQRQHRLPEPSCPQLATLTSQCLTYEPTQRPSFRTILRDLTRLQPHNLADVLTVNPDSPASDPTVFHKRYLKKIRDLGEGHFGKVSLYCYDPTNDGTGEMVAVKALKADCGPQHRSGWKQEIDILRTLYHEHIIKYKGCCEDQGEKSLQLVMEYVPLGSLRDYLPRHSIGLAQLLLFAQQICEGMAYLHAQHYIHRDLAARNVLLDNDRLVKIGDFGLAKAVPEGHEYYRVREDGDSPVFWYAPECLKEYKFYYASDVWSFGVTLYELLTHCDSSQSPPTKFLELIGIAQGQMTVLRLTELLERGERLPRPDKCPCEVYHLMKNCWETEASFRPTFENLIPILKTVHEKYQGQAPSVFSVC
High affinity nerve growth factor receptor (Homo sapiens), sequence (P04629 33-796 limits assumed): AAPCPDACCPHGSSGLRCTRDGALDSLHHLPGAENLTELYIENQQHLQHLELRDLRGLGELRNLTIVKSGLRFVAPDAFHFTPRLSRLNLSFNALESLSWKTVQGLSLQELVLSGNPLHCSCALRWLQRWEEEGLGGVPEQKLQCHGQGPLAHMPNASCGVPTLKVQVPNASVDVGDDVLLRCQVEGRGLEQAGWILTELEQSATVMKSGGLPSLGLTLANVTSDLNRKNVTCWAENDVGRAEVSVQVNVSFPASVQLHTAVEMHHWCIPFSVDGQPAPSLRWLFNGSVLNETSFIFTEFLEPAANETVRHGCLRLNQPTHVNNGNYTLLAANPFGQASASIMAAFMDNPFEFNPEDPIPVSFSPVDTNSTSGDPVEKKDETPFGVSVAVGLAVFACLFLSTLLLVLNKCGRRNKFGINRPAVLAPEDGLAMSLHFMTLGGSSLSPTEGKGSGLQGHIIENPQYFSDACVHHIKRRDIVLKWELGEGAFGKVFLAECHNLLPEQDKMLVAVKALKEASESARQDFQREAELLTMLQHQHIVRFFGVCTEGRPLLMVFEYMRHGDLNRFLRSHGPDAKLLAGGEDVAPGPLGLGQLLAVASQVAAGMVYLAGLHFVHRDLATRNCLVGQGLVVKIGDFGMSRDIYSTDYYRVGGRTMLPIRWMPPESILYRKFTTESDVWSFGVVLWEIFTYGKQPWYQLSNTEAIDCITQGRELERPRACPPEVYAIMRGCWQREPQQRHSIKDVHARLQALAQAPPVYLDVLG
Serine/threonine-protein kinase 10 (Homo sapiens), sequence (O94804 whole entry, looked up): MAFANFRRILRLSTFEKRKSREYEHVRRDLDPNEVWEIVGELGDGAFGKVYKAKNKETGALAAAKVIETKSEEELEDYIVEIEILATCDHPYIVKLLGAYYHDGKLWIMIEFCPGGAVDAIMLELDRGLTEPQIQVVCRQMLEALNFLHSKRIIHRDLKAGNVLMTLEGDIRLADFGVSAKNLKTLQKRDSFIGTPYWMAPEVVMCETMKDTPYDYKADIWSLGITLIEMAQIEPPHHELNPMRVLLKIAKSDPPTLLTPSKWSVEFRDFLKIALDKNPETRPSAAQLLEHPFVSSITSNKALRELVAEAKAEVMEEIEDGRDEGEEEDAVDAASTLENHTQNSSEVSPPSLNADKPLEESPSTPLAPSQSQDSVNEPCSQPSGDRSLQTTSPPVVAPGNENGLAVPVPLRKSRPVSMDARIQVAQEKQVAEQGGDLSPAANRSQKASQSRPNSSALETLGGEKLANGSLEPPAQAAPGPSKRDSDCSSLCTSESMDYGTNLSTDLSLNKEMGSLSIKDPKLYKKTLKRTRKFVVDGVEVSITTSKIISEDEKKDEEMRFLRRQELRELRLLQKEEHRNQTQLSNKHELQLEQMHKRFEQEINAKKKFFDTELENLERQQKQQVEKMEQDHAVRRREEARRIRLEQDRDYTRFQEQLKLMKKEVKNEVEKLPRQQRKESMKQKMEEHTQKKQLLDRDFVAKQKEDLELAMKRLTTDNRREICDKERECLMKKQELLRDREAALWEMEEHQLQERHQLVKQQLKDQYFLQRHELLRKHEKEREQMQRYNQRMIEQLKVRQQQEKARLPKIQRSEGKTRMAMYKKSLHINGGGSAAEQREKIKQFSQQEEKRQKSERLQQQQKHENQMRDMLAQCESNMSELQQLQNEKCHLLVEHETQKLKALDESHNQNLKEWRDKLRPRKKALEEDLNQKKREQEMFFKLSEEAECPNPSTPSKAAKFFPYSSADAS
NT-3 growth factor receptor (Homo sapiens), sequence (Q16288 32-839 limits assumed): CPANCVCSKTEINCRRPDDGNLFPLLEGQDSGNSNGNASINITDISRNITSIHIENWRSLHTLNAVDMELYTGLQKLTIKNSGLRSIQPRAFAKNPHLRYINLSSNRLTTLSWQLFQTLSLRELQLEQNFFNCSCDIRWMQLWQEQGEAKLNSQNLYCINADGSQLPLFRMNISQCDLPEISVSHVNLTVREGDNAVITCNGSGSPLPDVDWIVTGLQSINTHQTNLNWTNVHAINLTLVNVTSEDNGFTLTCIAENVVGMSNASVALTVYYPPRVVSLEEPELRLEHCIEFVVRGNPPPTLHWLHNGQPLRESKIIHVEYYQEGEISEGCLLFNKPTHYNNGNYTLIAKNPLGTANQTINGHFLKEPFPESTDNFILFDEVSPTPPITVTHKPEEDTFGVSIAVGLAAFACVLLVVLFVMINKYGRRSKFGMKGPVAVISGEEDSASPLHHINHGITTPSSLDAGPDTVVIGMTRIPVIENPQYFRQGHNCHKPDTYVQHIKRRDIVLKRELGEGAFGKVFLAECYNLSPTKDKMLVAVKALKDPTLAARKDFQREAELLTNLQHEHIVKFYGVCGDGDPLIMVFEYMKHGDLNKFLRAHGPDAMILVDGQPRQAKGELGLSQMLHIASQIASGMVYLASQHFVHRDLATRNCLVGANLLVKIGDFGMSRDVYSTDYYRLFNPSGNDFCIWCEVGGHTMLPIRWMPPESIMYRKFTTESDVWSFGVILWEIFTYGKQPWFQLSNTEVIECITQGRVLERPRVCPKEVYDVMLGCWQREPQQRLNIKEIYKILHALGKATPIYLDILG

SMILES | inhibition [1] | inhibition [2] | inhibition [3] | inhibition [4] | inhibition [5] | inhibition [6] | inhibition [7] | inhibition [8] | inhibition [9] | inhibition [10] | inhibition [11] | inhibition [12] | inhibition [13] | inhibition [14] | inhibition [15] | inhibition [16] | inhibition [17] | inhibition [18] | inhibition [19] | inhibition [20]
COc1ccc(-c2cc(-c3c[nH]nc3-c3ccccn3)ccn2)cc1 | 3.12% | 3.7% | 3.9% | 3.2% | 5.62% | 1.77% | 3.18% | -6.95% | 10.5% | 3.7% | 5.58% | 4.41% | 5.71% | 2.12% | -1.66% | 5.75% | 8.57% | 1.74% | 2.15% | 35.5%
Fc1ccc(-c2nn3ncccc3c2-c2ccnc(Nc3ccc4c(c3)OCCO4)n2)cc1 | 16.7% | 4.94% | 12.8% | 3.72% | 8.83% | 10.8% | 38% | -8.76% | 19.2% | 2.98% | 33.7% | 4.26% | 12.2% | 1.04% | 22.9% | 10.8% | 41.8% | 1.14% | 12.1% | 20.1%
CCCN1CCC(c2ccc(Nc3nc(Nc4cc(F)ccc4C(N)=O)c4cc[nH]c4n3)c(OC)c2)CC1 | 3.87% | 4.25% | 9.14% | 2.83% | 7.22% | 3.85% | 6.29% | -2.8% | 83% | 2.78% | 10.4% | 1.95% | 3.04% | 0.37% | -4.81% | 7.74% | 29.2% | 10.2% | 51.6% | 28.1%
c1ccc(COc2ccc(Nc3ncnc4ccc(-c5ccco5)cc34)cc2)cc1 | -2.33% | -0.32% | 3.16% | -0.16% | 0.74% | 0.01% | 1.09% | -4.95% | 3.2% | 2.29% | 3.53% | 1.9% | 4.9% | 0.82% | 6.4% | 3.53% | 5.39% | 2.84% | 2.66% | 2.01%
